# Assay results from paper PMC4336329 (PLoS ONE, 2015).
# In all, about 310,000 compounds went through this assay and about 14,000 (4.5%) showed an effect of 50% or more. The effect is printed as a negative number. The full list was thinned out, with strong results kept by preference.
# Molecular target: human ether-à-go-go-related gene (hERG) potassium channel (human, UniProt Q12809)
# Test: primary screen, population patch clamp on CHO cells stably expressing hERG; higher = less effect of the substance
# 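Further: peak tail current of the secondary pulse compared with the same well before compound.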
# Sequence of human ether-à-go-go-related gene (hERG) potassium channel (Q12809 whole entry, looked up): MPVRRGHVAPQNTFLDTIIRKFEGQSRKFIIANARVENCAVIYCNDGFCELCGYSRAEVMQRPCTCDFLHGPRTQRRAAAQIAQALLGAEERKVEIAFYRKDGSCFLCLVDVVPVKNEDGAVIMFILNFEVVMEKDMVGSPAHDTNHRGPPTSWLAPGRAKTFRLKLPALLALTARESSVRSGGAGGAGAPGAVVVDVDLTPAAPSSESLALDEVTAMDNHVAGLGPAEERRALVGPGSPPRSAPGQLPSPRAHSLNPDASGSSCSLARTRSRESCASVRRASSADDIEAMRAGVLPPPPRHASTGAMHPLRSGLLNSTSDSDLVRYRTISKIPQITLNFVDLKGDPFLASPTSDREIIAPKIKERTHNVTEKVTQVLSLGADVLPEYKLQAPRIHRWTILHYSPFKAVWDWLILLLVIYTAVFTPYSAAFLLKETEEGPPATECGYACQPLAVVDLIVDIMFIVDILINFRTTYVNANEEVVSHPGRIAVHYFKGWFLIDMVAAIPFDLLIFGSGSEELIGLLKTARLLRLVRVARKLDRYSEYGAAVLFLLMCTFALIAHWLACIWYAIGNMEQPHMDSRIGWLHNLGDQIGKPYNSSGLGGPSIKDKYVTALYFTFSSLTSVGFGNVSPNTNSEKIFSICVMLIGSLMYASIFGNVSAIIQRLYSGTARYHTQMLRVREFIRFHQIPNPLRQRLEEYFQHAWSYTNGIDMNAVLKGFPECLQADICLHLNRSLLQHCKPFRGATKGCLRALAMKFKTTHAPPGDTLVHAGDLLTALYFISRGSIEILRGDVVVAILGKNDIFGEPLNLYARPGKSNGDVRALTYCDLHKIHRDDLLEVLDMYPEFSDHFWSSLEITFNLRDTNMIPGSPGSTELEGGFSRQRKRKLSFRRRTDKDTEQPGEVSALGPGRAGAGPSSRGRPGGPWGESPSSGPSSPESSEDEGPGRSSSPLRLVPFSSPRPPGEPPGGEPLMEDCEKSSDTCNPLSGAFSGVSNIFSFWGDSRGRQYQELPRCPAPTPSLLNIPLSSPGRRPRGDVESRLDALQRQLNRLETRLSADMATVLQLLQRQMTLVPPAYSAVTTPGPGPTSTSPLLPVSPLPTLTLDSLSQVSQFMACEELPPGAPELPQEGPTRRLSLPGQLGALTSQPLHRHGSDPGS
row,Compound,"hERG current change (%, negative = inhibition) at 10uM"
1,CC1CCCN(C(=O)CN2C(=O)C(C)Oc3ccccc32)C1 (stereo not shown),8.2%
2,CCNc1nc(NCC)nc(N/N=C/c2ccc(Br)cc2)n1,-74.6%
3,CC(C)CC(=O)N1CCN(Cc2ccccc2[N+](=O)[O-])CC1.O=C(O)C(=O)O,-7.35%
4,COC(=O)C1=C(N)Oc2cc(C)n(Cc3cccnc3)c(=O)c2C1c1ccc(OC)c(OC)c1 (stereo not shown),-19%
5,CCC(C)N1C(=O)C2C(C(=O)Nc3cccc(OC)c3)C3C=CC2(O3)C1C(=O)NC1CCCCC1C (stereo not shown),-6.83%
6,O=C(NCCCN1CCOCC1)c1sc2ccccc2c1Cl,-9.81%
7,CCOC(=O)N1CCN(C(=O)Cn2cc3c(n2)CCCC3)CC1,-72.4%
8,O=C(NCc1ccc2c(c1)OCO2)c1ccc(Br)cc1,-19.8%
9,COC(=O)C1NN=C(C(=O)c2ccc(Br)cc2)C1c1cccc(Br)c1 (stereo not shown),2.42%
10,CNC(=O)c1cc2cc(OC)ccc2n1CCN(C)C,-11.6%
11,O=C(NC1CCN(c2ncccn2)CC1)c1ccccc1F,18.6%
12,COc1ccc(OCC(=O)N2CCN(C(C)C)CC2)cc1.O=C(O)C(=O)O,6.62%
13,COc1cc2[nH]c3c(=O)n(CCN(C(C)C)C(C)C)cnc3c2cc1OC,-13.3%
14,CCOC(=O)C1Sc2[nH]c(=O)sc2C(c2ccc(Cl)cc2)C1C(=O)OCC (stereo not shown),-1.1%
15,C#Cc1ccc(CN2CCN(CCc3ccccc3)C(CCO)C2)cc1 (stereo not shown),-58.8%
16,COc1ccc(CCNC(=O)Cc2ccc([N+](=O)[O-])cc2)cc1OC,-11.6%
17,O=C(c1cccc(S(=O)(=O)N2CCOCC2)c1)N(Cc1ccco1)Cc1cccs1,-68.5%
18,Cc1ccc(CNC(=O)C2CC=CCC2C(=O)O)cc1 (stereo not shown),16.3%
19,O=C(CCCSc1nc2ccccc2[nH]1)N1CCN(c2ccccc2)CC1,-60.2%
20,COc1cc(NC2c3ccccc3C(=O)N2Cc2ccc3c(c2)OCO3)cc(OC)c1 (stereo not shown),-22.4%
21,O=C(NC1CC1)c1ccc(F)cc1Cl,21%
22,Cc1ccc(S(=O)(=O)N(C)CCCC(=O)NC(C)(C)C)cc1,13.3%
23,Cn1nc(-c2ccc(C(=O)O)cc2)c2ccccc2c1=O,11.6%

row,Compound,"hERG current change (%, negative = inhibition) at 10uM"
1,O=C(/C=C/c1ccc([N+](=O)[O-])cc1)N1CCN(S(=O)(=O)c2ccccc2)CC1,-34.1%
2,CCOC(=O)N1CCC(N(CCN(C)C)C(=S)Nc2ccccc2C)CC1,3.33%
3,O=C(Nc1ccc2[nH]c(=O)[nH]c2c1)C(F)(F)F,14.9%
4,COc1ccc(C(=O)NC2CC2)cc1OC1CCN(Cc2ccc(F)cc2F)CC1,-81.5%
5,O=C(NCCC1=CCCCC1)c1ccc(F)cc1,-9.04%
6,O=C(CSc1ccccc1F)Nc1ccc(N2CCOCC2)cc1,3.82%
7,NC1=NC[C@H](Cc2ccccc2)N1CCCCC1CCCCC1,-25.9%
8,Cc1cc(=O)oc2c(C(=O)/C=C\c3cccs3)c(O)ccc12,11.1%
9,O=C(O)c1c(-n2cccc2)sc2c1CCCC2,24.4%
10,Cc1[nH]n(-c2cccc([N+](=O)[O-])c2)c(=O)c1-c1ccccc1,15.8%
11,O=C(NCCCn1ccnc1)c1nn2c(C(F)(F)F)cc(-c3ccccc3)nc2c1Cl,-29.6%
12,CCCOc1ccc(OCCN2CCCC(C)C2)cc1.O=C(O)C(=O)O (stereo not shown),-52.2%
13,COc1ccc(C(CCN2CCCCC2)c2c(O)cc(OC)cc2OC)cc1 (stereo not shown),-75.2%
14,OC(COc1ccc(Cl)cc1Cl)Cn1ccnc1 (stereo not shown),9.67%
15,O=S(=O)(c1ccccc1)c1nc(-c2ccco2)oc1N1CCCCC1,-37.1%
16,COc1cc(/C=N/NC(=O)CCN2CCN(C(c3ccccc3)c3ccccc3)CC2)ccc1O,-78.7%
17,Cc1nc2ccccc2c(=O)n1CCCn1ccnc1,-17%
18,CCOC(=O)c1ccc(NC(=S)N(Cc2cccnc2)Cc2ccco2)cc1,-53.2%
19,COC(=O)c1ccccc1NC(=O)N1CSC[C@H]1C(=O)OC,15.8%
20,COc1ccc(COc2ccsc2C(=O)Nc2ccc(Cl)cc2)cc1,7.17%
21,CC(C)CC1(C)N=C(c2ccccc2)C(=S)N1 (stereo not shown),8.32%
22,CCN(CC)CCNC(=O)c1ccc(Sc2ccc(C)cc2)c(NC(C)=O)c1,-58.2%
23,CCC(=O)N1N=C(c2cccs2)CC1c1ccc(OC)cc1 (stereo not shown),15.9%
